As usually defined, the AC50 is the concentration giving half of the maximal activity seen.

The nature of assay [1]: ATG_TGFb_CIS: Attagene CIS-FACTORIAL HepG2 Assay for human Transforming Growth Factor (TGF) (AID 2282967; active = hit-call score of the fitted dose curve at least 0.9, where 1 is the maximum; inactive = score below 0.9). To be noted: HepG2 Attagene CIS TGFb reporter, mRNA transcription; actives raise or lower the signal. The method in brief: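 HepG2 cells transiently transfected with cis-promoter-driven multiplexed reporter units; 24 h compound exposure. Reporter mRNA measured by RT-PCR, 6-FAM labeling, HpaI digestion and capillary electrophoresis; bidirectional fit versus DMSO baseline.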

Assay [2] can be described thus: ATG_VDRE_CIS: Attagene CIS-FACTORIAL HepG2 Assay for human Vitamin D Receptor Element (VDRE) (AID 2282968; active = hit-call score of the fitted dose curve at least 0.9, where 1 is the maximum; inactive = score below 0.9). The note with it: HepG2 VDRE cis-reporter transcription, actives raise or lower the signal. The method in brief:
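In transiently transfected HepG2 liver cells, gain or loss of reporter mRNA after 24 h exposure is scored relative to DMSO, using fluorescence detection by capillary electrophoresis of RT-PCR products.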

The target in assay [3] is Nuclear receptor subfamily 1 group I member 3 (Homo sapiens) (UniProt Q14994). As to the kind of experiment: ATG_CAR_TRANS: Attagene TRANS-FACTORIAL HepG2 Assay for human Constitutive Androstane Receptor (CAR) (AID 2282969).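 Also: activators raise reporter mRNA above DMSO so AC50 marks induction.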 The note with it: HepG2 Attagene TRANS-FACTORIAL CAR reporter. The method in brief:
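Readout is reporter mRNA induction, quantified by fluorescent primer extension and capillary electrophoresis after RT-PCR. Cells were HepG2 transiently carrying chimeric NR-Gal4 constructs with GAL4-UAS reporters, treated for 24 h; activity scored upward from DMSO.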

In assay [4] the target is Estrogen receptor (Homo sapiens) (UniProt P03372). Nature of the assay: ATG_ERa_TRANS: Attagene TRANS-FACTORIAL HepG2 Assay for human Estrogen Receptor alpha (ERa) (AID 2282970). The note with it: HepG2 Attagene TRANS ERa GAL4 reporter, mRNA. The method in brief:
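After 24 h of compound treatment, RNA from HepG2 cells bearing transfected GAL4-UAS reporter constructs is converted to cDNA, amplified and fluorescently labelled. Capillary electrophoresis resolves the ERa-linked reporter; DMSO serves as negative control.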

Assay [5] addresses Steroid hormone receptor ERR1 (Homo sapiens) (UniProt P11474). Nature of the assay: ATG_ERRa_TRANS: Attagene TRANS-FACTORIAL HepG2 Assay for human Estrogen-Related Receptor alpha (ERRa) (AID 2282971). The note with it: HepG2 Attagene TRANS reporter, ERRa transactivation. The method in brief: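 Transfected HepG2, 24 h dosing, ERRa-Gal4 chimera driving GAL4-UAS reporter. Readout: reporter mRNA via RT-PCR plus capillary electrophoresis (fluorescence). Positive direction vs DMSO control.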

Assay [6] deals with X-box-binding protein 1 (Homo sapiens) (UniProt P17861). Nature of the assay: ATG_Xbp1_CIS: Attagene CIS-FACTORIAL HepG2 Assay for human X-box Binding Protein 1 (XBP1) (AID 2282972; active = hit-call score of the fitted dose curve at least 0.9, where 1 is the maximum; inactive = score below 0.9). The note with it: HepG2 XBP1 cis-element reporter, Attagene multiplex; actives raise or lower the signal. The method in brief: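 HepG2 cells transiently transfected with multiple cis-element reporter units report endogenous TF activity; 24 h exposure, then reporter mRNA measured by RT-PCR, 6-FAM labelling, HpaI digestion and capillary electrophoresis. Bidirectional fitting versus DMSO.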
X-box-binding protein 1 (Homo sapiens), sequence (P17861 whole entry, looked up): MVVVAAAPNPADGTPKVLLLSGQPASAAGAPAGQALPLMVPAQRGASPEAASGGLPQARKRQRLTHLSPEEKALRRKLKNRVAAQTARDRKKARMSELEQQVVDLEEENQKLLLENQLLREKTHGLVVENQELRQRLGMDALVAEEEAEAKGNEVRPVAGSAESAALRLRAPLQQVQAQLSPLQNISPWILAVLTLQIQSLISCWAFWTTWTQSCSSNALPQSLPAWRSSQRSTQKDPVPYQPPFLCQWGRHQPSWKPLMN

The target in assay [7] is Oxysterols receptor LXR-alpha (Homo sapiens) (UniProt Q13133). Nature of the assay: ATG_LXRa_TRANS: Attagene TRANS-FACTORIAL HepG2 Assay for human Liver X Receptor alpha (LXRa) (AID 2282980). To be noted: HepG2 Attagene TRANS reporter, LXRa transactivation. The method in brief:
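Read-out: reporter transcript levels by RT-PCR plus capillary electrophoresis, fluorescence intensity. Transiently transfected HepG2, exogenous NR-GAL4 chimera, GAL4-UAS reporters; 24 h compound exposure. Activity = increase over DMSO negative control.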

Assay [8] in a line: ATG_M_06_TRANS: Attagene TRANS-FACTORIAL HepG2 Assay for M06 Transcription Factor (Internal Marker) (AID 2282983). To be noted: HepG2 Attagene TRANS M06 internal marker reporter. In a few lines:
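After a 24 h chemical treatment of transfected HepG2, RNA underwent DNase I treatment, reverse transcription and reporter-specific PCR; labelled, HpaI-digested products were sized by capillary electrophoresis. Signal increase relative to DMSO defined activity.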

Assay [9] in a line: ATG_M_32_TRANS: Attagene TRANS-FACTORIAL HepG2 Assay for M32 Transcription Factor (Internal Marker) (AID 2282984).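 Also: transcript level of a background control reporter unit measured by RT-PCR and capillary electrophoresis.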 The note with it: HepG2 Attagene TRANS M32 internal marker reporter. The method in brief:
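Using transiently transfected HepG2 cells exposed to test chemicals for 24 h, reporter transcripts are converted to labelled cDNA fragments and quantified by capillary electrophoresis. DMSO defines the activity baseline.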

In assay [10] the target is Nuclear receptor subfamily 4 group A member 2 (Homo sapiens) (UniProt P43354). As to the kind of experiment: ATG_NURR1_TRANS: Attagene TRANS-FACTORIAL HepG2 Assay for human Nuclear Receptor Related Protein 1 (NURR1) (AID 2282985). The note with it: HepG2 Attagene TRANS reporter, mRNA readout. In a few lines:
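Cells: HepG2, transiently transfected. Exposure: 24 h. Detection: fluorescence of labelled RT-PCR products separated by capillary electrophoresis; upward fit versus DMSO.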

Assay [11] deals with Transcriptional activator Myb (Homo sapiens) (UniProt P10242). As to the kind of experiment: ATG_Myb_CIS: Attagene CIS-FACTORIAL HepG2 Assay for human Myeloblastosis (Myb) Proto-Oncogene Transcription Factor (AID 2282986; active = hit-call score of the fitted dose curve at least 0.9, where 1 is the maximum; inactive = score below 0.9). To be noted: HepG2 Attagene CIS-FACTORIAL Myb reporter transcription; actives raise or lower the signal. The method in brief:
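HepG2, transient MRTU transfection (cis-element promoters, endogenous TF activity), 24 h compound exposure. Readout: reporter mRNA via RT-PCR, 6-FAM labeling, HpaI digest, capillary electrophoresis. Gain/loss fit vs DMSO.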

The target in assay [12] is Nuclear respiratory factor 1 (Homo sapiens) (UniProt Q16656). Nature of the assay: ATG_NRF1_CIS: Attagene CIS-FACTORIAL HepG2 Assay for human Nuclear Respiratory Factor 1 (NRF1) Orphan Gene (AID 2282987; active = hit-call score of the fitted dose curve at least 0.9, where 1 is the maximum; inactive = score below 0.9). The note with it: HepG2 NRF1 cis-element reporter, Attagene multiplex; actives raise or lower the signal. In a few lines: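 Endogenous NRF1-driven reporter transcription measured in transiently transfected human HepG2 liver cells. Readout: reporter mRNA by RT-PCR and capillary electrophoresis with fluorescence detection, 24 h post-dosing. Gain or loss of signal fitted relative to DMSO baseline.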
Nuclear respiratory factor 1 (Homo sapiens), sequence (Q16656 whole entry, looked up): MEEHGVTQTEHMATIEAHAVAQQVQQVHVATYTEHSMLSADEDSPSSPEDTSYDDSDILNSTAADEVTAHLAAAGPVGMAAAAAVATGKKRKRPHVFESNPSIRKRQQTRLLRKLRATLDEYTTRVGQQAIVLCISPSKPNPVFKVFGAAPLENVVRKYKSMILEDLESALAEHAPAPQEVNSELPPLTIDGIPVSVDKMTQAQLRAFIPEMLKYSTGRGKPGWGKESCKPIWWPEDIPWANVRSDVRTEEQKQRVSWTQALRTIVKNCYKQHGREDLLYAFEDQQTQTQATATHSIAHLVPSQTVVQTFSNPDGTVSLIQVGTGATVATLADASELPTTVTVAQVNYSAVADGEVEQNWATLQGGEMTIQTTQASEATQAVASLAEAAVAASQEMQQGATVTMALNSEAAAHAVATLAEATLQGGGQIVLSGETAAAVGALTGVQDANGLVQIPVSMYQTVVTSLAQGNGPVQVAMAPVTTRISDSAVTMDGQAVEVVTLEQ

A short description of assay [13]: ATG_GAL4_TRANS: Attagene TRANS-FACTORIAL HepG2 Assay for GAL4 (Internal Marker) (AID 2282976). To be noted: HepG2 Attagene TRANS GAL4 internal marker reporter. In a few lines: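 RT-PCR/capillary electrophoresis readout of reporter mRNA. HepG2, transient MRTU transfection (GAL4-UAS reporters), 24 h compound exposure. Background-control endpoint, positive direction vs DMSO baseline.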

Assay [14] has as its target Estrogen-related receptor gamma (Homo sapiens) (UniProt P62508). As to the kind of experiment: ATG_ERRg_TRANS: Attagene TRANS-FACTORIAL HepG2 Assay for human Estrogen-Related Receptor gamma (ERRg) (AID 2282977).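 Also: hits increase reporter signal over DMSO so potencies reflect activators.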 To be noted: HepG2 Attagene TRANS reporter, ERRg transactivation. In a few lines:
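HepG2 cells transiently transfected with multiplexed GAL4-UAS reporter units and chimeric NR-Gal4 constructs were exposed to test chemicals for 24 h. Reporter mRNA was measured by RT-PCR, 6-FAM primer extension, HpaI digestion and capillary electrophoresis; gain-of-signal versus DMSO.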

Assay [15] in a line: ATG_M_19_TRANS: Attagene TRANS-FACTORIAL HepG2 Assay for M19 Transcription Factor (Internal Marker) (AID 2282974). To be noted: HepG2 Attagene TRANS-FACTORIAL M19 internal marker reporter. The method in brief: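 24 h chemical exposure of transiently transfected HepG2 (MRTU library). RNA → oligo(dT) RT → PCR → 6-FAM labelling → HpaI cut → CE fluorescence. Positive-direction fit vs DMSO baseline; background internal-marker readout.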

Assay [16] addresses Glucocorticoid receptor (Homo sapiens) (UniProt P04150). Nature of the assay: ATG_GR_TRANS: Attagene TRANS-FACTORIAL HepG2 Assay for human Glucocorticoid Receptor (GR) (AID 2282978).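 Also: activators score as hits since higher reporter transcript over DMSO is fitted.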 To be noted: HepG2 Attagene TRANS GR reporter, mRNA transcription. In a few lines:
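Transient MRTU transfection of HepG2 (GAL4-UAS reporters, exogenous NR-GAL4 chimeras), 24 h dosing. Readout: reporter transcript via RT-PCR + capillary electrophoresis fluorescence. Positive direction vs DMSO baseline.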

Assay [17] addresses Oxysterols receptor LXR-beta (Homo sapiens) (UniProt P55055). Nature of the assay: ATG_LXRb_TRANS: Attagene TRANS-FACTORIAL HepG2 Assay for human Liver X Receptor beta (LXRb) (AID 2282981). To be noted: HepG2 Attagene TRANS GAL4-LXRb reporter, mRNA. In a few lines:
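Cells: HepG2, transiently transfected with GAL4-UAS reporter units plus LXRb-Gal4 fusion. Treatment: 24 h. Detection: reporter mRNA by RT-PCR, 6-FAM labelling, HpaI digestion, capillary electrophoresis.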

Assay [18] has as its target Hepatocyte nuclear factor 4-alpha (Homo sapiens) (UniProt P41235). Nature of the assay: ATG_HNF4a_TRANS: Attagene TRANS-FACTORIAL HepG2 Assay for human Hepatocyte Nuclear Factor 4 alpha (HNF4a) (AID 2282982). To be noted: HepG2 HNF4a transactivation reporter, mRNA readout. In a few lines:
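Transfected HepG2 reporter cells are dosed for 24 h; reporter RNA is reverse-transcribed, amplified, fluorescently labelled and HpaI-digested before CE sizing. Positive-direction fit against DMSO.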

The target in assay [19] is Bile acid receptor (Homo sapiens) (UniProt Q96RI1). As to the kind of experiment: ATG_FXR_TRANS: Attagene TRANS-FACTORIAL HepG2 Assay for Farnesoid X Receptor (FXR) (AID 2282979).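 Also: hits raise reporter mRNA above DMSO so AC50 marks FXR activation.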 To be noted: HepG2 Attagene TRANS FXR-GAL4 reporter transcription. In a few lines: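 Read-out: fluorescent reporter transcripts quantified by capillary electrophoresis after RT-PCR of total RNA. Source cells were HepG2 transiently carrying chimeric NR-GAL4 plus GAL4-UAS reporter units, dosed 24 h. Activity fitted upward relative to DMSO baseline.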

The target of assay [20] is Androgen receptor (Homo sapiens) (UniProt P10275). As to the kind of experiment: ATG_AR_TRANS: Attagene TRANS-FACTORIAL HepG2 Assay for human Androgen Receptor (AR) (AID 2282973). To be noted: HepG2 Attagene TRANS-FACTORIAL AR reporter transcription. The method in brief:
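Readout is reporter transcript abundance, quantified by fluorescent RT-PCR products separated on capillary electrophoresis. Human HepG2 liver cells carried transiently transfected NR-Gal4 chimera plus GAL4-UAS reporter constructs and were dosed for 24 h; activity scored upward versus DMSO.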

Molecules are shown by their SMILES. Results filed as inconclusive are left out. Active and inactive are the calls of the source. The calls were made as follows, unless noted: active = hit-call score of the fitted dose curve at least 0.9, where 1 is the maximum; inconclusive = response in the unintended direction; inactive = score below 0.9.

Nuclear receptor subfamily 4 group A member 2 (Homo sapiens), sequence (P43354 whole entry, looked up): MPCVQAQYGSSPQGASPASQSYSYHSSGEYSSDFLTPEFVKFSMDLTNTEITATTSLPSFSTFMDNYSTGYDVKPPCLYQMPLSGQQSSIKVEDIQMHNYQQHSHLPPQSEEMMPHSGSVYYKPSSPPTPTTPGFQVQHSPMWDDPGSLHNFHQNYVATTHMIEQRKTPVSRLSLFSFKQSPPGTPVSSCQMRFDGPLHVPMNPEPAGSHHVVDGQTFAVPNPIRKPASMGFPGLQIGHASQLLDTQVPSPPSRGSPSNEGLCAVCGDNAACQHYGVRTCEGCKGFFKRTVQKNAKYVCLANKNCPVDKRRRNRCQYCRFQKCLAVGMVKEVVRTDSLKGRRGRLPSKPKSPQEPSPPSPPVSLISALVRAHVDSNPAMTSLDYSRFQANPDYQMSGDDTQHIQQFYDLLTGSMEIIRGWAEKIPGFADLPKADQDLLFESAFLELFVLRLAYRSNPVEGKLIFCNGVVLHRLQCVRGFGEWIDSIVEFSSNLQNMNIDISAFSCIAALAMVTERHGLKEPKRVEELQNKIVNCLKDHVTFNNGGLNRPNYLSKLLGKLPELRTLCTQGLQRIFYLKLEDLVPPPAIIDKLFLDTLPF
Glucocorticoid receptor (Homo sapiens), sequence (P04150 whole entry, looked up, the tested form may be a part): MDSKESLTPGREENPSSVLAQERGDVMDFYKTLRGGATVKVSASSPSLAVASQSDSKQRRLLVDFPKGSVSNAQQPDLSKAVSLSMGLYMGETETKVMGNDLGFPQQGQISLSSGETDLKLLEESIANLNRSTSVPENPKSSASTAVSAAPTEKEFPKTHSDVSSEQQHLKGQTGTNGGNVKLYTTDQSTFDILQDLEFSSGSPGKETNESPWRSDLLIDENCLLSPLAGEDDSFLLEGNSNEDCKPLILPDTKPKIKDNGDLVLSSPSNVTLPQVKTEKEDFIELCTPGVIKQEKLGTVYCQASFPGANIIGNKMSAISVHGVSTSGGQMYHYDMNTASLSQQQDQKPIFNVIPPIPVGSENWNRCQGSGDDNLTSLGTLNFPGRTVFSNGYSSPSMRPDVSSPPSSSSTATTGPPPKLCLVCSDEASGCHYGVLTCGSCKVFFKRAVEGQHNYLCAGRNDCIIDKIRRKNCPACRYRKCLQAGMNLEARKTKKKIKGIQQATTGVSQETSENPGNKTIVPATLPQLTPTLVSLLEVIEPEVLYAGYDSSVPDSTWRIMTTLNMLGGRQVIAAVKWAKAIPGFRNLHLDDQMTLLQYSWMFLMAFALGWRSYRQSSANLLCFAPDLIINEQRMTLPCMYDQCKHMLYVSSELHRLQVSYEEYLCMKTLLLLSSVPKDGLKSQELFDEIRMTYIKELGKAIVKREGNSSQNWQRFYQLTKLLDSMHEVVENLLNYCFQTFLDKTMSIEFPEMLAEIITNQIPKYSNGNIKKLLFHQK
Nuclear receptor subfamily 1 group I member 3 (Homo sapiens), sequence (Q14994 whole entry, looked up, the tested form may be a part): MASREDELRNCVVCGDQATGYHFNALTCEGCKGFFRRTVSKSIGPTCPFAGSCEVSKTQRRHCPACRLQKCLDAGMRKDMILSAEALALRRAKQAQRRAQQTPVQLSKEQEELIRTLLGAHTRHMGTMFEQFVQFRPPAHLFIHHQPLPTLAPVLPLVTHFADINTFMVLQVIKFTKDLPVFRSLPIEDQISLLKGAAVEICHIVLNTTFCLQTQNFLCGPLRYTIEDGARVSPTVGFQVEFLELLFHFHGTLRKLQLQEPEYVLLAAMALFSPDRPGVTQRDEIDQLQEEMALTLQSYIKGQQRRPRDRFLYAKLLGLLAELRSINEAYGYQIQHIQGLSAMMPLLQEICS
Oxysterols receptor LXR-alpha (Homo sapiens), sequence (Q13133 whole entry, looked up, the tested form may be a part): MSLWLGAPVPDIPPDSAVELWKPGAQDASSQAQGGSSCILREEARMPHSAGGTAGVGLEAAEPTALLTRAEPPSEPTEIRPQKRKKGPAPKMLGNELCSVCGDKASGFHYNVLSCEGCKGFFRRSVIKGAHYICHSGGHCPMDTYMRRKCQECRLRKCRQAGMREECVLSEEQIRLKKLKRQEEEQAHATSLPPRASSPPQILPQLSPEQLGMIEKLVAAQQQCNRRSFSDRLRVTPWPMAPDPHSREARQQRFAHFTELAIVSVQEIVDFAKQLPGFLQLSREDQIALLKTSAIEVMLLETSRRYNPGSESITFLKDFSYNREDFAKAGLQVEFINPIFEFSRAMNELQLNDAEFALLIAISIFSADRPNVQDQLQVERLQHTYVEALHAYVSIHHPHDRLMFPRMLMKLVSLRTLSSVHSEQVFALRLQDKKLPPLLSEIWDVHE
Estrogen receptor (Homo sapiens), sequence (P03372 whole entry, looked up, the tested form may be a part): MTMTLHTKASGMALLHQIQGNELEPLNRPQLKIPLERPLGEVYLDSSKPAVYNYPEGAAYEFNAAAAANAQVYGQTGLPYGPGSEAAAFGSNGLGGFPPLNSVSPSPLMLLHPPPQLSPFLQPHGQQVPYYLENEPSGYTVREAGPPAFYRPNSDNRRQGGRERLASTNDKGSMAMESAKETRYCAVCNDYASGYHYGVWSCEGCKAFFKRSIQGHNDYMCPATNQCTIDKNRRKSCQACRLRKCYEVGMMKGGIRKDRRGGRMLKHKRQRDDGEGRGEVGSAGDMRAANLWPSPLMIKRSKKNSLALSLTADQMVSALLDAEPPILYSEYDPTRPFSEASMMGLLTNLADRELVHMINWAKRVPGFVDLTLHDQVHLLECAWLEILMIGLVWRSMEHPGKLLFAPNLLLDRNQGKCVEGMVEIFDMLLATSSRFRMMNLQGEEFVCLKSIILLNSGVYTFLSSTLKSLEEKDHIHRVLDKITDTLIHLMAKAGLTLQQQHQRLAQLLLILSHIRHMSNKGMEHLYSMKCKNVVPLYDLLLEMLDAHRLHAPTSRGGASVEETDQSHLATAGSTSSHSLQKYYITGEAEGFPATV
Steroid hormone receptor ERR1 (Homo sapiens), sequence (P11474 whole entry, looked up, the tested form may be a part): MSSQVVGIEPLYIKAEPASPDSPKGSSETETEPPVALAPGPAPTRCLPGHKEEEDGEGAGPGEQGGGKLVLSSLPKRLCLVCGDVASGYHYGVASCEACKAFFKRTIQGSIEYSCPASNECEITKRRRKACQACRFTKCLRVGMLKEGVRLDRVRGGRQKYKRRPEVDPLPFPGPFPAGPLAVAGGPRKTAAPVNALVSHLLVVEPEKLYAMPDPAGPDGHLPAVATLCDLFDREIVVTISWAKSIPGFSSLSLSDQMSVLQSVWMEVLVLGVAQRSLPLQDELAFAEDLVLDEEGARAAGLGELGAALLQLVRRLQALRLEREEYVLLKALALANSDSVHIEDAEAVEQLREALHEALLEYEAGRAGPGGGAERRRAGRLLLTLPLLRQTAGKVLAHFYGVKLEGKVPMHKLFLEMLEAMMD
Transcriptional activator Myb (Homo sapiens), sequence (P10242 whole entry, looked up): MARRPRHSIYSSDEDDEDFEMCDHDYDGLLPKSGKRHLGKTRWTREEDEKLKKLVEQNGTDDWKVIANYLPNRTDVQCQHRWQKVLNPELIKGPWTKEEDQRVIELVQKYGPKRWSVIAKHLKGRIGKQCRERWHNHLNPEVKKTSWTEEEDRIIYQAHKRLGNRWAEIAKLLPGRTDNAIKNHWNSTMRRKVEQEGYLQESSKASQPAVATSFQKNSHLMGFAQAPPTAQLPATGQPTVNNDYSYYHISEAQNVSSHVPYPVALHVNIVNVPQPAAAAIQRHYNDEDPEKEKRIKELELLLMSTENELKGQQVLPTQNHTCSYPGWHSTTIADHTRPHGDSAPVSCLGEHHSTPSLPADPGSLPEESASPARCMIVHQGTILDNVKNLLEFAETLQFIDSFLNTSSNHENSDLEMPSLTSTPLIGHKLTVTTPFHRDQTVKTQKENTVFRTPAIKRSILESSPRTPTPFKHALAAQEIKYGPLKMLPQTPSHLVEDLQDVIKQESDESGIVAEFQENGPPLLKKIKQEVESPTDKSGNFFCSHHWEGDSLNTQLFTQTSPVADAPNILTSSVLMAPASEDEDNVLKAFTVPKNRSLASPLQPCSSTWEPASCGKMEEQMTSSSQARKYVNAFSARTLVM

Take `CCCSP(=S)(OCC)Oc1ccc(Cl)cc1Cl` (stereo not given): the results for the AC50 in assay [1] and in assay [4] were 137 µM (active) and 2.91 µM (active), respectively. Also, the call in [2], in assay [3], in assay [5], in assay [6], in [7] and in [8] was inactive. The call in assay [9], in assay [10], in assay [11] and in [12] was inactive.
In the case of `Oc1cccc(-c2ccccc2)c1`, the call in assay [1], in [3], in [6], in [13], in assay [14] and in assay [8] was inactive. Further, the compound was classed as inactive in [10], in assay [11] and in assay [12]. Besides, the half-maximal activity concentration (AC50) was 66.3 µM (active) in assay [2] and 6.57 µM (active) in [4].
As for `C=CCCl`, the compound was classed as inactive in [1], in [2], in assay [3], in assay [4], in assay [6] and in assay [15]. For the same compound, the outcome in [16], in [7], in assay [17], in assay [18], in assay [9] and in [11] was inactive. In addition, the compound was classed as inactive in assay [12].
`O=S(=O)(c1ccc(Cl)cc1)c1cc(Cl)c(Cl)cc1Cl`: the outcome in assay [1], in assay [3], in [4], in assay [6], in [13] and in assay [16] was inactive. In addition, the compound was called inactive in [19], in assay [8], in [10], in assay [11] and in assay [12]. For the same compound, the concentration at half-maximal activity (AC50) in [2] was 2.79 µM (active).
With `COC(F)(C(F)(F)C(F)(F)F)C(F)(C(F)(F)F)C(F)(F)F` (stereo not given), the result in [1], in [2], in assay [3], in assay [4], in assay [5] and in [6] was inactive. Further, the result in [20], in assay [15], in assay [13], in [16], in [19] and in assay [7] was inactive. In addition, the compound was classed as inactive in assay [8], in assay [9], in [10], in [11] and in [12].

The record behind these values is PubChem BioAssay (EPA / NIEHS).
